From PubChem
In the library only some 4.6% were active in any assay of this set; here they are far more common.
TRb-SRC2 inh: inhibitors of human thyroid hormone receptor beta-SRC2 interaction | P10828 | TRbeta-SRC2 peptide binding, fluorescence polarization; receptor liganded with 1 µM T3 | Potency, µM (top dose mostly 106 µM), for inactives: at the highest dose activity change, negative = inhibition, actives largely listed as inhibitors | 280,000 tested, 0.065% active | AID 1469;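 also: potency is read from the fitted curve at half-maximal effect; plate controls were bound peptide for no effect and peptide without receptor for full effect; nearly all actives have a fitted effect of over 50% in size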
Target sequence (P10828 whole entry, looked up): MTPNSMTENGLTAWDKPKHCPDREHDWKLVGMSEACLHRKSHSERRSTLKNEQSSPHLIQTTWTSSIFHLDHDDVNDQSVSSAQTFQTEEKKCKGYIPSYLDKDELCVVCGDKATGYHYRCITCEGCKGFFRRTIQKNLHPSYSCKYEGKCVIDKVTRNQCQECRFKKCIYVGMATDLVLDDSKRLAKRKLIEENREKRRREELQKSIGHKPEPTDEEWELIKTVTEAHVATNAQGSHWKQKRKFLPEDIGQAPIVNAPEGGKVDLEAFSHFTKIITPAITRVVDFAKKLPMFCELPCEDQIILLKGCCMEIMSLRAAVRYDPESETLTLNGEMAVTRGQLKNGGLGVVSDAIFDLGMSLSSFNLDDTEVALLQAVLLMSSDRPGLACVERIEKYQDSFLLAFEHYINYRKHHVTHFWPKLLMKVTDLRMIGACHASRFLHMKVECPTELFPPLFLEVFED
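Assay buffer: 20 mM Tris-HCl, 100 mM NaCl, 10% glycerol, 1 mM EDTA, 0.01% NP-40, 1 mM DTT, 1 uM T3, 5% DMSO; TRb LBD 0.6 uM, Texas Red SRC2 20 nM; FP after 5 hr.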
PNC inhibitor: blocks assembly of the perinucleolar compartment | PC3M PTB-GFP, PNC prevalence imaging, 16 h; stronger effect = lower value | activity change (PNC), negative = inhibition, % at 10 µM | 140,000 tested, 3.1% active | AID 2417;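 active = readout at or below -70, meaning at least 70% loss of cells showing the perinucleolar compartment, a nuclear body marking cancer cells; inconclusive = readout between -30 and a set limit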;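 also: plate controls were DMSO wells for no effect and camptothecin positive control wells for full effect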
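Compounds are pinned in duplicate onto adhered PC3M cells stably expressing GFP-tagged PTB and incubated 16 h at 37 C. Cells are then fixed, nuclei stained with Hoechst, and PNC-positive cells counted.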
TexasRed fluor: counter-screen for TRb-SRC2 inhibitors: fluorescence interference; TRb/SRC2 Texas Red total fluorescence interference; Potency, µM (doses to about 106 µM), inactives show at the highest dose fluorescence change, negative = quenching; 280,000 tested, 0.29% active; AID 1479; active = well fitted curve in either direction with a large enough effect; inconclusive = small, poorly fitted or top-dose-only effect; also: potency is read from the fitted curve at half-maximal effect
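Human TRβ ligand-binding domain (0.6 uM) and Texas Red SRC2 peptide (20 nM) in Tris buffer with 1 uM T3 and 5% DMSO were incubated with pinned compound for 5 hr at ambient temperature. Total fluorescence was computed as S + 2P (555/632 nm).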
Tau fibril ThT: inhibitors of human tau fibril formation, thioflavin T binding. recombinant tau K18 P301L, heparin-induced fibrillization, ThT fluorescence. Potency, µM (highest dose often 57.4 µM), without a hit: at the highest dose activity, negative = inhibition, usual class: inhibitors. AID 1460. 270,000 tested, 2.1% active; also: potency is read from the fitted curve at half-maximal effect; nearly all actives have a fitted effect of over 55% in size
Target sequence (P10636 561-689 P618L limits assumed): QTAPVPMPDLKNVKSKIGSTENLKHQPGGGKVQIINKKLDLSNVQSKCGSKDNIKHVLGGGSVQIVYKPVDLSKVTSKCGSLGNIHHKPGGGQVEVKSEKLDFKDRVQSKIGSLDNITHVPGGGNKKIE
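Tau K18 P301L fragment (15 uM unlabeled plus 0.24 uM Alexa 594-labeled) in 100 mM sodium acetate pH 7 with compound, fibrillization induced by 20 uM heparin for 6 hr at 37 C. Thioflavin T (30 uM) added, fluorescence read after 1 hr (ex 450, em 510 nm).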
Tau fibril FP: inhibitors of human tau fibril formation | K18 P301L tau heparin fibrillization, Alexa594 FP, 6 h | Potency, µM (highest dose often 57.7 µM), for inactives: top-dose activity, negative = inhibition, most hits filed as inhibitors | P10636 | 280,000 tested, 0.39% active; also: potency is read from the fitted curve at half-maximal effect; nearly all actives have a fitted effect of over 55% in size
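Compound effects on tau fibrillization are measured by Alexa 594 fluorescence polarization (ex 555, em 632 nm). K18 P301L tau is used at 15 uM with 0.24 uM labeled tracer, and 20 uM heparin induces aggregation over 6 hr at 37 C.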
Tau fluor cs: counter-screen for tau fibril formation inhibitors | tau K18 P301L (four-repeat tau fragment) Alexa594 fluorescence, heparin fibrillization | Potency, µM (series often up to 57.7 µM), inactives show at the highest dose activity change, negative = decrease | 280,000 tested, 0.93% active | AID 1463; also: potency is read from the fitted curve at half-maximal effect; nearly all actives have a fitted effect of over 55% in size
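Human K18 P301L tau (15 uM unlabeled plus 0.24 uM Alexa 594-labeled, final) in 100 mM sodium acetate pH 7 was mixed with compound and 20 uM heparin and incubated 6 hr at 37 C.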
Active calls of the source: *; ? = inconclusive; nt = no result given; ! = not active in a repeat; [ ] = dose if it differs, or a comment. Unless noted, calls follow the shape of the dose curve; as a rule, active = well fitted curve in the direction sought with a large enough effect; inconclusive = small, poorly fitted or top-dose-only effect, or another doubt; inactive = no such curve, though single readings can be large; an effect the other way counts as inactive or inconclusive. Unless noted, % is scaled to controls: 0 for no effect and ±100 for the full control effect.

SMILES	TRb-SRC2 inh	PNC inhibitor	TexasRed fluor	Tau fibril ThT	Tau fibril FP	Tau fluor cs
CCC(=O)N1c2ccc(S(=O)(=O)CCC(=O)N3CCn4c3nc3ccccc34)cc2CC1C (stereo not given)	-14.1%	35.1	-2.9%	1.3%	0.3%	3.4%
O=C1CCCC2=C1C1(CCCC1)N=C(Nc1nc3ccccc3s1)N2	4.2%	-116.6*	-6.5%	0.6%	-10.9%	-15.0%
COc1ccccc1/C=N/OC(=O)c1ccc(F)cc1	-3.9%	nt	-1.4%	-4.9%	-8.2%	3.6%
CCc1cccc2cc3c(N)c(C(=O)Nc4ccc(S(=O)(=O)N5CCCC5)cc4)sc3nc12	1.7%	31.1	3.0%	5.62µM*	?	?
O=C(NCCSCc1ccco1)Nc1ccc(Cl)cc1	-9.9%	12.4	-2.4%	-3.0%	-13.3%	-29.7%
O=C(OC(C(=O)NC1CCCC1)c1cccnc1)C1=Cc2ccccc2OC1 (stereo not given)	0.8%	44.9	0.5%	5.8%	-1.1%	-3.7%
Cc1ccccc1C(=O)Oc1ccc(Sc2ccc(O)cc2)cc1	1.2%	4.2	0.7%	?	25.1µM*	7.08µM*[quencher]
CCC(=O)Nc1ccc(Nc2nc(C)c([N+](=O)[O-])c(Nc3ccc(NC(=O)CC)cc3)n2)cc1	8.2%	54.6	-2.6%	28.2µM*	?	-28.1%
Cc1cccc(C(C)C)c1NC(=O)COC(=O)c1cccc(S(=O)(=O)N2CCc3ccccc3C2)c1	1.3%	?	-1.1%	-4.9%	-13.9%	-14.7%
O=C1C(Cl)=C(Nc2ccccc2O)C(=O)N1CCc1ccccc1	2.5%	?	-1.8%	10µM*	?	?
CC1(C)Cc2c(c(N3CCOCC3)nc3snc(N)c23)CO1	2.9%	2.9	-2.5%	12.6µM*	?	-11.9%
COC(=O)c1ccc(NC(=O)Cn2c(=O)nc(-c3ccccc3)c3ccccc32)cc1	-8.6%	nt	-1.8%	0.3%	-4.6%	-3.6%
COc1cc(C2C3CN(C)CC=C3C(C#N)=C(N)C2(C#N)C#N)ccc1OC(C)C (stereo not given)	-3.8%	?	-1.5%	?	?	-18.1%
CCOC(=O)c1ccc(NC(=O)c2c(NCc3cccs3)sc3c2CCCCC3)cc1	-14.1%	nt	?	22.4µM*	?	-25.6%
O=C(CCCC(=O)OCC(=O)c1cccs1)Nc1ccc(Oc2ccccc2)cc1	-18.5%	13.5	0.9%	?	-7.8%	?
CN(C)[C@H]1C(=O)C(C(=O)NCN2CCCC2)=C(O)[C@]2(O)C(=O)C3=C(O)c4c(O)cccc4[C@](C)(O)[C@H]3C[C@H]12	?	nt	14.1µM*[quencher]	nt	nt	nt
COc1ccc(C2SCCN2C(=S)Nc2cccc(Cl)c2)cc1 (stereo not given)	9.3%	-101.9*	-1.3%	-11.9%	?	?
CCC(C)C(=O)Nc1nc(C)c(-c2csc(Nc3cc(OC)ccc3OC)n2)s1 (stereo not given)	2.8%	9.7	-4.4%	?	?	14.1µM*[quencher]
CCOc1ccc(C2=NNC(c3cccs3)=Nc3ccc(OC)cc32)cc1OCC	-3.8%	-100.0*	-5.1%	?	?	?
COc1ccc(OC)c(NC(=O)CN2C(=O)c3ccccc3Sc3ccc(C(=O)N4CCCC4)cc32)c1	-20.2%	nt	794µM*[quencher]	-17.2%	-0.2%	-7.3%
COc1ccc(Nc2nc(Nc3ccc(OC)cc3OC)nc(N3CCOCC3)n2)c(OC)c1	2.8%	nt	-2.7%	?	3.4%	2.82µM*[quencher]
COc1cc(NS(=O)(=O)c2ccc(NC(=O)CSC3=NCCS3)cc2)nc(OC)n1	-0.6%	?	-3.7%	?	-9.9%	-11.7%
O=C(CC1NC(=O)NC1=O)Nc1ccc(Cl)cc1 (stereo not given)	-26.3%	-26.7	-0.9%	-0.4%	-3.3%	-5.1%
Cc1cnc2c(c1SCC(=O)NCc1ccccc1Cl)c(=O)n(C)c(=O)n2C	-2.5%	nt	-1.6%	5.4%	3.1%	12.6%
COc1cc(OC)cc(C(=O)Nc2nnc(NC(=S)Nc3ccccc3)s2)c1	-1.0%	-100.0*	-3.2%	?	?	?
SMILES	TRb-SRC2 inh	PNC inhibitor	TexasRed fluor	Tau fibril ThT	Tau fibril FP	Tau fluor cs
Cc1cccc2sc(N(Cc3cccnc3)C(=O)CCS(=O)(=O)c3ccccc3)nc12	-3.0%	nt	-0.4%	-14.2%	-6.0%	-6.6%
O=Cc1cc(N=Nc2ccccc2Cl)ccc1O	8.1%	nt	-15.5%	12.6µM*	?	?
COc1ccc(CNc2nc(-c3ccco3)nn2S(=O)(=O)c2ccc3ccccc3c2)cc1OC	-1.4%	nt	1.2%	3.2%	?	?
CCN(CC)c1ccc(/C=C(\C#N)c2nc(-c3cccs3)c(NC(C)=O)s2)cc1	?	-30.0	?	?	?	6.31µM*[quencher]
CCOc1ccc2c(c1)C(C)=CC(C)(C)N2C(=O)Nc1ccccc1	?	17.1	-4.8%	28.2µM*	?	?
COc1ccc2c(c1)-c1c(sn(-c3ccccc3)c1=S)C(C)(C)N2	-4.8%	?	0.2%	?	?	14.1µM*[quencher]
O=C(O)CCCNc1cc(N2CCN(C3CCCCC3)CC2)c2noc3c2c1C(=O)c1ccccc1-3	-21.9%	nt	39.8µM*[fluorescent]	8.91µM*	?	?
O=C1SC(Cc2ccccc2)C(=O)N1c1ccccc1 (stereo not given)	-9.4%	nt	-5.3%	-8.2%	0.6%	-5.9%
N#C/C(=N\Nc1ccc(S(=O)(=O)N2CCCCCC2)cc1)C(N)=S	-6.7%	nt	-8.6%	14.1µM*	6.1%	-19.4%
CCN1CCN(C(=O)C2c3cc(OC)c(OC)cc3C(=O)N(C)C2c2ccc(SC)cc2)CC1 (stereo not given)	-7.4%	-100.0*	-4.0%	-2.4%	1.7%	2.7%
CCC(C)NC(=O)C1CCC(=O)N(c2cc(OC)c(OC)c(OC)c2)C1c1ccc(OC)cc1 (stereo not given)	-6.6%	-100.0*	-1.7%	-0.2%	-9.6%	-0.8%
Cc1nn(-c2ccccc2)c2c1C1(C(=O)N(C)c3ccccc31)C(C#N)=C(N)O2 (stereo not given)	-0.7%	?	-4.5%	22.4µM*	?	?
COc1ccc(Cl)cc1Nc1nc2ccc(C(=O)c3ccccc3)cc2n2cnnc12	-3.1%	nt	-1.8%	-8.1%	0.6%	-19.8%
CC(=O)c1cc(NC(=O)c2ccc(Cl)cc2)c(=O)oc1/C=C/N(C)C	-15.6%	17.2	-2.1%	10µM*	?	-26.5%
O=C(Nc1ccc([N+](=O)[O-])cc1)Nc1ccc(OC(F)F)c(Cl)c1	-2.8%	-113.4*	-1.2%	?	10µM*	?
Cc1nnc(NC(=O)c2sc3ccccc3c2Cl)s1	3.2%	-12.6	-1.2%	?	5.8%	-17.8%
Cc1cc(-c2ccc(Br)cc2)n[nH]1	-9.1%	nt	-2.2%	2.6%	6.4%	0.6%
CCCCS(=N)(=O)CCC(N)C(=O)O (stereo not given)	-3.8%	nt	1.4%	-3.9%	0.9%	-0.5%
C=CCSc1nc2sc3c(c2c(=O)n1CC)CCc1ccccc1-3	-5.6%	-4.2	-8.1%	11.2µM*	15.8µM*	-15.8%
